Here are results for 16 compounds from PubChem BioAssay.

Assay [1] concerns Human papillomavirus type 1a protein E7 (residues 44-93). As to the kind of experiment: HPV1a E7 fragment binders on microarrays, primary screen, biochemical, small-molecule microarray, residues 44-93, 635 nm fluorescence (AID 1108).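 Also: E7 fragment applied at 1 µg/mL in TBST for 1 h at 4 C; score combines spot fluorescence with its signal to noise ratio.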 As to conditions: small-molecule microarray binding, fluorescence 635 nm; higher = more signal.
Assay [2] is described as follows: modulators of HCV replicon luciferase signal, primary screen, HCV replication inhibitor project, Huh7 cells, luciferase reporter (AID 1109).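 Also: huh7 hepatoma cells harbouring a luciferase neomycin HCV replicon reporter; luciferase luminescence as measure of HCV replicon replication; test concentration not given here.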 As to conditions: 48 h, higher = more signal. On the technique in general: A replicon is a self-replicating genome or part of one, used to study replication in cells.
The target of assay [3] is Left-right determination factor 2 (Homo sapiens) (UniProt O00292). The experiment in a line: LEFTY2 binders on small-molecule microarrays, primary screen, biochemical, small-molecule microarray, 635 nm fluorescence scan (AID 1110). As to conditions: LEFTY2 binding, higher = more signal.
Left-right determination factor 2 (Homo sapiens), sequence (O00292 whole entry, looked up): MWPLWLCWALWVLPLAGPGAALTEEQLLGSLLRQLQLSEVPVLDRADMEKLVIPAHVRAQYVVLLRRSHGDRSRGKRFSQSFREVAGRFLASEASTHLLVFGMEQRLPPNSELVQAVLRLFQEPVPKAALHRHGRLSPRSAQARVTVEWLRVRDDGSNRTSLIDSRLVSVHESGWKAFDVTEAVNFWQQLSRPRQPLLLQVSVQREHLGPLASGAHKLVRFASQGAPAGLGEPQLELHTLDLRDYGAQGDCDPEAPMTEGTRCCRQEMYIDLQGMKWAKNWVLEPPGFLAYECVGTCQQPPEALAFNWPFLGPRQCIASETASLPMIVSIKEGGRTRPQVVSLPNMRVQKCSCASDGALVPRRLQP
In assay [4] the target is Calmodulin-1 (Homo sapiens) (UniProt P0DP23). As to the kind of experiment: CALM1 binders on microarrays, EGTA buffer, profiling panel, biochemical, small-molecule microarray, Cy5-labelled CALM1 (AID 1111).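 Also: labelled calmodulin applied in Tris saline Tween buffer holding calcium plus EGTA and DTT.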 As to conditions: Cy5-CALM1 binding fluorescence, higher = more signal.
The target is the same in assay [5]. As to the kind of experiment: calcium-bound CALM1 binders on microarrays, profiling panel, artefact control for SMM control-protein annotation, biochemical, small-molecule microarray, Cy5-labelled CALM1, plus calcium (AID 1112).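 Also: score merges spot fluorescence with signal to noise from triplicate slides.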 Particulars: Cy5-CALM1 binding fluorescence, higher = more signal.
Assay [6] in a line: small-molecule microarray binders of probe aWnt5a, primary screen, biochemical, biotinylated probe, 635/667 nm fluorescence (AID 1113).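 Also: score merges 667 nm fluorescence intensity with signal-to-noise per printed feature.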 As to conditions: higher = more signal.
The nature of assay [7]: small-molecule microarray binders of probe aShh, primary screen, biochemical, biotinylated probe, 635/667 nm fluorescence (AID 1114).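 Also: probe is biotin-labelled aShh protein from a stem cell growth factor screen; measures binding of labelled protein to compounds printed on the slide; score merges feature fluorescence at 667 nm with signal-to-noise.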 Particulars: higher = more signal.
Assay [8] is described as follows: small-molecule microarray binders of probe aNog, primary screen, biochemical, biotinylated probe, 635/667 nm fluorescence (AID 1115).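 Also: probe is biotinylated aNog protein used at 0.15 µg/mL for 1 h at 4 C; z-score combines 667 nm fluorescence of each spot with its signal to noise.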 As to conditions: higher = more signal.
Assay [9] concerns the target Torsin-1A-interacting protein 1 (Homo sapiens) (UniProt Q5JTV8). As to the kind of experiment: LAP1 binders from COS7 cell lysate, primary screen, small-molecule microarray, 635/667 nm fluorescence (AID 1116). Particulars: COS7-hLAP1 lysate binding, 635 nm fluorescence, higher = more signal.
Assay [10] addresses Alpha-bungarotoxin (Bungarus multicinctus) (UniProt P60615). The experiment in a line: alpha-bungarotoxin binders on microarray, profiling panel, artefact control for SMM control protein annotation, biochemical, small-molecule microarray, Alexa647 label, 635/667 nm fluorescence (AID 1117). Particulars: alpha-BTX-A647 binding fluorescence, higher = more signal.

SMILES strings stand for the structures.

Alpha-bungarotoxin (Bungarus multicinctus), sequence (P60615 whole entry, looked up): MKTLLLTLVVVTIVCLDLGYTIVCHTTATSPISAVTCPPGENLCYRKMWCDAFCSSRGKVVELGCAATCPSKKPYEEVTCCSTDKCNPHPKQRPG
Torsin-1A-interacting protein 1 (Homo sapiens), sequence (Q5JTV8 whole entry, looked up): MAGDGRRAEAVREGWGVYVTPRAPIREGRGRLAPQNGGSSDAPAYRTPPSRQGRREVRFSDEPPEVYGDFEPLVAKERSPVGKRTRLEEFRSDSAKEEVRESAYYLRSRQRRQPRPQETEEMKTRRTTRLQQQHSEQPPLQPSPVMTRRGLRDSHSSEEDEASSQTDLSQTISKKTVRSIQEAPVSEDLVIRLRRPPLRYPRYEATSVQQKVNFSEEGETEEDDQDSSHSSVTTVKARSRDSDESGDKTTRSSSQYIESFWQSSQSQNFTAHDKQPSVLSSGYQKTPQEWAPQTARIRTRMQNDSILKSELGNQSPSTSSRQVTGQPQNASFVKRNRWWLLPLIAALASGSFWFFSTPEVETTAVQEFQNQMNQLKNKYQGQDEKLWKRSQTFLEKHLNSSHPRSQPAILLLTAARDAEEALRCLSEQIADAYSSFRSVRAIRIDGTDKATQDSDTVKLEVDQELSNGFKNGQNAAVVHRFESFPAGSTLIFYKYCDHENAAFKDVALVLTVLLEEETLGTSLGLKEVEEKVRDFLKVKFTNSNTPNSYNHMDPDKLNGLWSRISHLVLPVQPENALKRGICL

Consider `COc1ccc(C#Cc2ccc3c(c2)[C@]2(C(=O)N3)[C@H](C(=O)N3CCc4cc(OC)c(OC)cc4C3)[C@H]3C(=O)O[C@H](c4ccccc4)[C@H](c4ccccc4)N3[C@@H]2c2ccc(O)cc2)cc1`, for which the composite z-score in assay [1] was 1.38; in assay [3], 0.388; in [4], 1.22; in assay [5] it was 0.06; in assay [6] it was -0.122; in [7], -0.0243. The composite z-score in [8] stood at 0.272; in assay [9], 0.0204; in [10], 1.04. Moreover, in assay [2], the z-score is -1.21.

Consider `[N-]=[N+]=NCc1ccccc1C[C@@]1(C(=O)NCCN2CCOCC2)N=C(c2ccc(OCCCO)cc2)O[C@@H]1c1ccccc1N=[N+]=[N-]`, for which the composite z-score is 1.4 in [1]; -0.429 in [3]; 1.16 in [4]; 0.415 in assay [5]; 0.168 in assay [6]; 0.0141 in assay [7]. The composite z-score came out at 0.78 in assay [8], 0.948 in assay [9] and 1.89 in assay [10]. Moreover, in assay [2], the z-score is -3.07.

In the case of `COc1ccc([Si](C)(C)[C@H]2[C@H](CCn3cc([C@H](O)c4ccccc4)nn3)O[C@@]3(C(=O)N(Cc4cccc(N5C(=O)c6cccc7cccc5c67)c4)c4ccccc43)[C@@H]2C)cc1`, the composite z-score was -0.56 in [1]; -0.823 in assay [3]; 0.419 in assay [4]; 1.13 in assay [5]; -0.175 in assay [6]; -0.2 in assay [7]. The composite z-score was 0.206 in assay [8], -0.0061 in assay [9] and -1.02 in [10]. The same compound registered a z-score in assay [2] of -2.67.

As to `COCCCNC(=O)[C@]1(Cc2ccccc2N=[N+]=[N-])N=C(c2ccc(OCCCO)cc2)O[C@@H]1c1ccccc1N=[N+]=[N-]`, the composite z-score was 1.43 in assay [1]; -0.282 in assay [3]; 1.72 in assay [4]; 0.785 in assay [5]; 0.14 in assay [6]; 0.0556 in assay [7]. The composite z-score in [8] was -0.312; in assay [9] it was -0.0819; in assay [10] it was 0.955. In assay [2], this compound yielded a z-score of -3.31.

As to `CCCC[C@@H]1C[C@H]1[C@@H](NC(=O)c1ccccc1)c1ccc(Cl)cc1`, the composite z-score was -1.15 in [1]; -1.86 in assay [3]; 0.014 in assay [4]; 1.42 in assay [5]; -0.247 in [6]; -0.209 in assay [7]. Also, the composite z-score was 0.253 in assay [8], 1.23 in assay [9] and -1.51 in [10]. For the same compound, the z-score in assay [2] is -1.65.

On to `CCOC(=CC(=O)OC)CC(O)c1cccc(Cl)c1` (stereo not given), for which the composite z-score is 1.11 in assay [1]; -0.796 in assay [3]; -0.265 in [4]; 0.486 in assay [5]; -0.0685 in assay [6]; -0.156 in assay [7]. For the same compound, the composite z-score in [8] was -0.527; in [9], 1.36; in assay [10], -0.259. The same compound gave a z-score in assay [2] of -2.17.

As to `COC(=O)c1c(CC[C@@H](CO)NC(=O)N[C@H](Cn2cc(-c3ccccc3C)nn2)C(C)C)oc(C(C)=O)c1C(=O)OC`, the composite z-score in [1] was -0.794; in [3] it was -0.645; in assay [4], -0.0696; in assay [5], -0.637; in assay [6] it was -0.169; in assay [7], -0.0553. For the same compound, the values for the composite z-score in assay [8], in [9] and in [10] were 0.0099, 0.441 and 0.879, respectively. The z-score in assay [2] is -0.515.

In the case of `C=CC[C@]1(C(=O)N(C)C)N=C(c2ccc(OCCCO)cc2)O[C@H]1c1ccccc1N=[N+]=[N-]`, the composite z-score in assay [1] is 1.4; in assay [3], -0.406; in assay [4], 2.27; in assay [5], 0.116; in assay [6], 0.0559; in assay [7] it was 0.158. Further, the composite z-score is -0.0009 in [8], 0.959 in assay [9] and 2.03 in [10]. In [2], this compound gave a z-score of -0.277.

For the compound `[N-]=[N+]=NCc1ccccc1C[C@@]1(C(=O)N2CCCCC2)N=C(c2ccc(OCCCO)cc2)O[C@@H]1c1ccccc1N=[N+]=[N-]`, the composite z-score was 1.37 in assay [1]; -0.0573 in assay [3]; 1.43 in assay [4]; 0.795 in assay [5]; -0.392 in [6]; -0.284 in assay [7]. For the same compound, the composite z-score was -0.919 in assay [8], 0.209 in assay [9] and 0.809 in assay [10]. Also, the z-score in assay [2] is -1.04.

As to `C[C@H]1ON(c2ccc(C(=O)OC(C)(C)C)cc2)[C@@H](c2ccc(O)cc2)[C@@H]1C(=O)N1C(=O)OC[C@@H]1c1ccccc1`, the composite z-score is 0.644 in assay [1]; 0.465 in assay [3]; 0.403 in [4]; -0.32 in assay [5]; -0.0977 in assay [6]; -0.341 in assay [7]. In addition, the composite z-score in assay [8] was -0.383; in assay [9] it was 0.165; in [10], 0.413. This compound also gave a z-score in assay [2] of -3.09.

As for `CN(C)CCCNC(=O)[C@@]1(C)c2ccccc2C(=O)N(Cc2cc(C(F)(F)F)cc(C(F)(F)F)c2)[C@H]1c1ccc(CO)cc1`, the composite z-score in assay [1] was -0.488; in assay [3] it was -1.31; in assay [4] it was 0.139; in assay [5], 0.0751; in assay [6], -0.118; in assay [7] it was -0.134. For the same compound, the composite z-score in [8] was -0.484; in assay [9] it was -0.54; in assay [10], -0.779. The compound further had a z-score in [2] of -1.85.

In the case of `C=C[C@@H](COC(C)=O)NS(=O)(=O)c1ccc(Br)cc1`, the composite z-score was 0.487 in assay [1]; 0.219 in [3]; -0.271 in assay [4]; -0.144 in [5]; -0.0478 in [6]; -0.0643 in assay [7]. For the same compound, the composite z-score in assay [8] is -0.538; in [9], -0.0651; in [10], 0.225. In assay [2], this compound returned a z-score of -0.178.

As for `O=C1O[C@H](c2ccccc2)[C@H](c2ccccc2)N2[C@H]1[C@@H](C(=O)O)[C@]1(C(=O)Nc3ccccc31)[C@H]2c1ccc(O)cc1`, the composite z-score is 0.49 in assay [1]; -0.274 in assay [3]; -0.2 in [4]; -0.262 in assay [5]; -0.1 in assay [6]; -0.262 in assay [7]. Also, the composite z-score in assay [8] was 0.101; in assay [9], -0.321; in assay [10] it was -0.286. The compound further came in with a z-score in assay [2] of -0.361.

For the compound `CC1CC/C=C\[C@H]2OC34C=CCN(c5ccc6ccccc6c5)C(=O)[C@H]3N(C(CO)C(C)C)C(=O)[C@@H]4C2C(=O)O1` (stereo not given in full), the composite z-score in assay [1] is -0.546; in assay [3] it was -0.854; in assay [4] it was -0.822; in assay [5] it was -0.419; in assay [6], -0.169; in assay [7] it was -0.164. Besides, the composite z-score is -0.267 in assay [8], -0.203 in assay [9] and 0.462 in assay [10]. Also, the z-score in assay [2] is -0.957.

As for `CC[C@H]1C2=C3C(CC[C@H]4C(OCc5ccc(F)cc5C(F)(F)F)OC[C@](C)([C@@H]34)N(C(=O)OC(C)(C)C)C2)C2COC(=O)OCC21` (stereo not given in full), the composite z-score in assay [1] is 1.34; in [3] it was -0.532; in assay [4] it was 2.48; in assay [5], 0.911; in assay [6], -0.0297; in [7], 0.246. The composite z-score in assay [8] was -0.712; in assay [9], 0.713; in [10], 0.347. Moreover, the z-score in assay [2] is -2.1.

As to `CCCCN1CC=CC23O[C@@H]4C=CCOC(=O)[C@@H]4[C@H]2C(=O)N(C(C)CO)[C@@H]3C1=O` (stereo not given in full), the composite z-score in assay [1] was -1.31; in [3], -1.29; in assay [4] it was -0.397; in assay [5], 0.5; in assay [6], -0.169; in [7], -0.209. The composite z-score in assay [8] was 0.26; in assay [9], -0.194; in [10], -0.714. Besides, the z-score in assay [2] is -0.748.
